# Bioassay records deposited in PubChem BioAssay by National Center for Advancing Translational Sciences (NCATS).
# Hits are enriched below; roughly 12% of the tested compounds scored in any of these assays.
# FMDV inh: blocks foot and mouth disease virus | FMDV antiviral cell-based qHTS | 410,000 compounds, 1.2% hits | Potency, µM (series often up to 57.9 µM), without a hit: at the top dose activity change, negative = inhibition, hits mostly inhibitors; calls by dose curve; tested in HEK293T cells; note: read-out not given here; potency is the fitted concentration of half-maximal effect; % is set by controls: 0 for no effect and ±100 for the full control effect; nearly all actives have a fitted effect of over 45% in size
# Sm TGR inh: inhibitors of Schistosoma mansoni thioredoxin glutathione reductase; Q962Y6; purified TGR, DTNB reduction, TNB absorbance 405 nm; Potency, µM (titrated, usually from 114 µM), for inactives: top-dose activity change, negative = inhibition, hits mostly inhibitors; 360,000 compounds, 3% hits; AID 485364; active = well fitted inhibition curve with a large enough effect; inconclusive = small, poorly fitted or top-dose-only effect; inactive = no such curve, though single readings can be large or run the other way; note: potency is the fitted concentration of half-maximal effect; % is set by controls: 0 for no effect and ±100 for the full control effect; nearly all actives have a fitted effect of over 60% in size
#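 TGR 20 nM + NADPH 100 uM (dispensed conc.), cpd preinc 15 min RT; start with NADPH (500 uM addition) then DTNB (15 mM addition). Kinetic TNB absorbance, 405 nm filter. Four-parameter Hill fit across titration.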
# CHX counter: counter-screen for Shiga toxin inhibitors: cycloheximide protein synthesis inhibition. max response, %. 300,000 compounds, 12% hits. AID 2314. cell reporter, cycloheximide protein synthesis inhibition counterscreen; in the data active = max response mostly above about 13%, no sharp cut-off; inactive = mostly below about 14%; note: read at 38.3 µM for the half of the compounds with a filed dose; 0% is about no effect
# Shiga inhibitor: inhibitors of Shiga toxin in Vero cells | Vero cells, Shiga toxin protein synthesis inhibition reporter | inhibition, % at 38.7 µM | 290,000 compounds, 9.2% hits; in the data active = inhibition mostly above about 28%, no sharp cut-off; inactive = mostly below about 43%; note: 0% is about no effect
# * = called active by the depositor; ? = inconclusive; / = no result shown; [ ] = remark or other dose.
SMILES,FMDV inh,Sm TGR inh,CHX counter,Shiga inhibitor
O=C(c1ccco1)N1CCN(C(=O)c2cc(-c3ccncc3)nc3ccc(Br)cc23)CC1,-29%,/,/,/
O=C(Nc1nnc(C23CC4CC(CC(C4)C2)C3)s1)c1ccco1,26%,?,35*,53*
CNC(=O)c1ccc(Nc2nnc(-c3ccc(C)c(S(=O)(=O)NC(C)(C)C)c3)c3ccccc23)cc1,10%,-1%,/,/
CC1=NN(c2ccccc2)C(=O)/C1=C\c1sccc1C,4%,5%,11,-4
Cc1noc(C)c1S(=O)(=O)N1CCC(C(=O)N2CCN(C3CCCC3)CC2)CC1,/,32µM*,10,-5
O=C(c1cc(Cl)ccc1Cl)N1CCN(c2ccccn2)CC1,?,4%,-7,-11
O=S(=O)(CCSc1nc2ccccc2o1)c1nc2ccccc2s1,16µM*,0.71µM*,-3,-13
CN(CCc1ccccn1)Cc1ccc(Cl)c(Cl)c1,0%,-2%,7,15
COc1ccc(CCNC(=O)c2cnc3sc(N4CCC(C)CC4)nn3c2=O)cc1OC,?,9%,/,/
O=C(COc1ccccc1Cl)Nc1nc2c(s1)CCCC2,39%,0%,/,/
COc1cc(SC)ccc1C(=O)Nc1c(C)cccc1C,11%,4%[57.1 µM],13*,15
CCc1nnc(NS(=O)(=O)c2ccc(N=Cc3c(C)[nH]n(-c4ccc(C)c(C)c4)c3=O)cc2)s1,-14%,0%,12*,10
Cn1c(=O)c2c(nc(CN3CCN(C(=O)c4ccco4)CC3)n2Cc2cccc(Cl)c2)n(C)c1=O,-19%,25µM*,-3,-8
COc1ccc(-n2ncc3c2ncn2nc(-c4ccc(Cl)cc4Cl)nc32)cc1,16%,0%,/,/
Cc1nc2c(c(C)nn2-c2ccccc2)c(C)c1CCC(=O)Nc1ccc(F)cc1,?,7%,/,/
Cc1ccn2cc(C(=O)Nc3ccc4c(c3)OCCO4)nc2c1,/,2%,40*,60*
COc1ccc(OC)c(S(=O)(=O)NCC(c2ccco2)S(=O)(=O)c2ccccc2)c1 (stereo not given),39%,0.32µM*,/,/
CCc1ccc(NS(=O)(=O)c2[nH]ncc2C(=O)OC)cc1,22%,2%,/,/
C/C(=N\NC(=O)c1ccco1)c1ccc(NC(=O)c2cccs2)cc1,6%,-20%,64*,130*
C/C(=N\NC(=O)c1ccccn1)C12CC3CC(CC(C3)C1)C2,/,10%,31*,54*
COc1cccc(C(=O)NC(=O)Nc2cc(C)on2)c1,78%,1%,56*,71*
O=C1NC(=O)N(c2ccccc2F)C(=O)/C1=C/c1ccc(Sc2nc3ccccc3[nH]2)o1,?,7.1µM*,-2,-5
N#C/C(=C\C=C\c1ccccc1)C(=O)Nc1ccccc1,2%,-4%,15*,13
N#Cc1c(NC(=O)c2ccc(Cn3cc(Br)cn3)o2)sc2c1CCCCC2,0%,2%,39*,103
CC(=O)CCc1oc2c([N+](=O)[O-])cccc2c1-c1ccc(C)o1,-26%,11µM*,0,-27
SMILES,FMDV inh,Sm TGR inh,CHX counter,Shiga inhibitor
O=C(Nc1ccc(Cl)cc1)c1ccco1,56%,2%,33*,55
CCCCNC(=O)Nc1ccc(Br)cn1,31%,4%,36*,31*
Cn1cccc1/C=C1\SC(=Nc2ccccc2)NC1=O,60%,-25%,44*,85*
CN(C)c1ccc(C2Nc3ccccc3C(=O)N2CCCN2CCOCC2)cc1 (stereo not given),2.8µM*,3%,31*,43*
Cc1ccc(N(C(=O)CNC(=O)c2ccco2)C(C(=O)NC2CCCC2)c2ccncc2)c(C)c1 (stereo not given),-6%,-8%,-3,-12
O=C(/C=C/c1c(F)cccc1Cl)Nc1cccnc1,75%,2%,39*,/
COc1ccc(N2C(=O)CC(SCCc3nc4ccccc4[nH]3)C2=O)cc1 (stereo not given),-19%,0%,-3,-19
C(=N\N1CCN(Cc2cccc3ccccc23)CC1)/c1ccco1,?,-1%,9,-8
Cc1cccc(C(=O)OCC(=O)c2ccc3c(c2)NC(=O)CO3)c1,-18%,/,/,/
CCOc1ccc(NC(=O)CSc2nnc(CNC(=O)C34CC5CC(CC(C5)C3)C4)n2CC)cc1,-15%,-13%,/,/
COc1cc(/C=C2\CCC/C(=C\c3ccc(O)c(OC)c3)C2=O)ccc1O,?,?,42*,76*
CCCCNc1ncnc2c1cnn2-c1ccc(Cl)cc1,-9%,0%,51*,72*
NC(=O)c1ccccc1NC(=O)/C=C/c1ccc(Cl)cc1,13%,1%,48*,90*
O=c1[nH]cnc(O)c1C(c1ccc(Br)cc1)c1c(O)nc[nH]c1=O,-13%,?,7,-12
O=C(NCCOc1ccccc1Cl)c1cc(F)c(F)cc1Cl,20%,0%,53*,74*
CCCCCCCCC1=NCCc2c1[nH]c1ccccc21,-23%,-12%,-5,2
CN1C(=O)C2(c3ccccc31)C1CCCC=C1C(C#N)=C(N)C2(C#N)C#N (stereo not given),-21%,20µM*,-3,-22
Nc1ccn(Cc2cccc(F)c2)n1,3%,0%,-5,11
Cn1c(/C(C#N)=C/c2ccc(C(F)(F)F)cc2)nc2ccccc21,-20%,2%,/,/
COc1ccc(OC)c(NC(=O)CSc2n[nH]c(-c3ccccc3Cl)n2)c1,0%,-3%,/,/
Oc1ccccc1O,-9%,16µM*,/,/
Cc1cccc(C)c1OCCn1c(C2CC(=O)N(Cc3ccc(F)cc3)C2)nc2ccccc21 (stereo not given),?,-4%,/,/
Cc1nn(-c2ccccn2)c2c1-c1nc(N3CCOCC3)ncc1CC2,-17%,?,6,-6
Cc1ccc2c(CN(C)Cc3cccc(Cl)c3)cc(=O)oc2c1C,3%,0%,6.4*,33
COc1cc2c(cc1OC)C(COc1ccc(F)cc1)N(C(=O)c1ccc(S(=O)(=O)N3CCCC3)cc1)CC2 (stereo not given),-15%,-2%,/,/
SMILES,FMDV inh,Sm TGR inh,CHX counter,Shiga inhibitor
CCCc1cc(=O)n2[nH]c(-c3cccc(Br)c3)cc2n1,67%,0%,36*,64*
COc1ccc(C2c3[nH]c4ccccc4c3CCN2C(=O)c2ccc(=O)n(C)n2)c(F)c1 (stereo not given),34%,-10%,26*,34
COc1ccc(/C(O)=C/C(=O)C(=O)NNC(=O)c2ccccc2)cc1,12%,14µM*,30*,33
S=C(NCCc1ccccc1)Nc1ccc(Cl)cc1,35%,5%,53*,54
Cc1c(C(=O)N(C)Cc2cscn2)sc2ncnc(NC[C@H]3CCc4ccccc4O3)c12,-12%,/,/,/
Cc1nnc(Oc2ccc([N+](=O)[O-])cc2)c2ccccc12,43%,10%,11,30
COc1ccccc1CNC(=O)c1cnn(-c2ccc(F)cc2F)c1C1CCN(C(=O)OC(C)(C)C)CC1,-5%,1%,/,/
